Active and inactive are the calls of the source. The calls were made as follows: active = hit-call score of the fitted dose curve at least 0.9, where 1 is the maximum; inactive = score below 0.9.
molecular target: Hepatocyte nuclear factor 3-beta (Homo sapiens) (UniProt Q9Y261); assay: ATG_FoxA2_CIS: Attagene CIS-FACTORIAL HepG2 Assay for human Forkhead box A2 (FOXA2) (AID 2282942); details: HepG2 cis-reporter transcription factor activity, 24 h; actives raise or lower the signal
Procedure: ATG_CIS is a cell-based, multiplexed-readout assay that uses HepG2, a human liver cell line, with measurements taken at 24 hours after chemical dosing in a 24-well plate.ATG_FoxA2_CIS is one of 52 assay component(s) measured or calculated from the ATG_CIS assay. It is designed to make measurements of mRNA induction, a form of inducible reporter, as detected with fluorescence intensity signals by Reverse transcription polymerase chain reaction (RT-PCR) and Capillary electrophoresis technology.Data from the assay component ATG_FoxA2_CIS was analyzed into 1 assay endpoint. This assay endpoint, ATG_FoxA2_CIS, was analyzed with bidirectional fitting relative to DMSO as the negative control and baseline of activity. Using a type of inducible reporter, measures of mRNA for gain or loss-of-signal activity can be used to understand the reporter gene at the transcription factor-level as they relate to the gene FOXA2. Furthermore, this assay endpoint can be referred to as a primary readout, because this assay has produced multiple assay endpoints where this one serves a reporter gene function. To generalize the intended target to other relatable targets, this assay endpoint is annotated to the dna binding intended target family, where the subfamily is forkhead box protein.
Human liver HepG2 cells are transiently transfected with multiple reporter transcription units (MRTUs) in 6-well plates using FuGene 6 reagent (Roche; 3 ml FuGene/1 mg DNA). The MRTU constructs are regulated by a cis-regulating element (promoter). […] A major difference between the CIS and TRANS system is that in CIS activities of endogenous TFs are measured, whereas the TRANS assay evaluates changes in activities of exogenous, chimeric NR-Gal4 proteins. […] At the end of 24 hour incubation, total RNA was isolated using TriZol reagent (Invitrogen). The isolated RNA is then reverse-transcribed using oligo(dT) primer and Mo-MLV reverse transcriptase (Invitrogen) with DNAse I (Ambion) treatment for 30 min. The one-tenth of the produced cDNA was amplified by PCR using Taq DNA polymerase (Invitrogen) and two reporter sequence-specific primers. The PCR products were fluorescently labeled by primer extension with 6-arboxyfluorescein (6-FAM) 5'-labeled reporter sequence-specific primer (2 min at 95 C, 20 s at 68 C and 10 min at 72 C) and these products were digested with 5U of HpaI (New England Biolabs) for 2h at 37 C. The fragments were purified using Qiaquick PCR columns (Qiagen), analyzed on an ABI 3130xL genetic analyzer (Applied Biosystems) with peak positions identified by using a set of X-rhodamine (ROX)-labeled MapMarker1000 molecular weight standards (BioVentures). The raw capillary electrophoresis data was processed using Attagraph software (Attagene).

Hepatocyte nuclear factor 3-beta (Homo sapiens), sequence (Q9Y261 whole entry, looked up): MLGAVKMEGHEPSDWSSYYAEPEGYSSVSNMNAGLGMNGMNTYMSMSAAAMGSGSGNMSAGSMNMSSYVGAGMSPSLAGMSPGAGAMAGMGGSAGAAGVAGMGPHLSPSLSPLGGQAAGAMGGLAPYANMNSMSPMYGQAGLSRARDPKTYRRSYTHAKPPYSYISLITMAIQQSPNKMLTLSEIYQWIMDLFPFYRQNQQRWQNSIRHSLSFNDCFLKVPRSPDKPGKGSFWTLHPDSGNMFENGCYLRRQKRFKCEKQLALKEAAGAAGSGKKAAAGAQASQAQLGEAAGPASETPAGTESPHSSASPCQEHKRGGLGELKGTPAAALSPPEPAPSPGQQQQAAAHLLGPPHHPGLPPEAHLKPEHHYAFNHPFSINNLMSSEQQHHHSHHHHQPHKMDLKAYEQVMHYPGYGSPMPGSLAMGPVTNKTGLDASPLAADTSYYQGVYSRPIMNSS

Row | Compound | outcome | AC50
1 | NNCCO | inactive | –
2 | CCC[CH2][Sn]([Cl])([Cl])[CH2]CCC | inactive | –
3 | CCCCCCCCCCCCOS(=O)(=O)O | inactive | –
4 | C=C(C)C(=O)OCCCCOC(=O)C(=C)C | inactive | –
5 | CCCCCCCCCCCCN(C)C | inactive | –
6 | C[N+](C)(C)Cc1ccccc1 | inactive | –
7 | CCOC(=O)CC(=O)CCl | – | 133 µM (active)
8 | CC(C)(C)c1ccccc1O | inactive | –
9 | ClCc1ccccc1CCl | – | 33.4 µM (active)
10 | ClCCCCl | inactive | –
11 | C=CCOC(F)(C(F)(F)F)C(F)(F)F | inactive | –
12 | CCCCC(CC)COC(=O)Cl (stereo not given) | inactive | –
13 | CCCCOC(C)=O | inactive | –
14 | CC1(C)[C@H](C(=O)O[C@H](C#N)c2cccc(Oc3ccccc3)c2)[C@@H]1/C=C(\Cl)C(F)(F)F | inactive | –
15 | CC(c1ccc(O)cc1)c1ccc(O)cc1 | inactive | –
16 | CC(=Cc1ccccc1)[N+](=O)[O-] | inactive | –
17 | O=C(O)CC(O)(CC(=O)O)C(=O)O | inactive | –
18 | Nc1ccc(N)cc1 | inactive | –
19 | CCOc1ccc(N)cc1 | inactive | –
20 | O=C1c2ccccc2C(=O)C1C(=O)C(c1ccccc1)c1ccc(Cl)cc1 (stereo not given) | – | 11.9 µM (active)

Row | Compound | outcome | AC50
21 | Brc1ccc(Oc2c(Br)cc(Br)cc2Br)c(Br)c1 | inactive | –
22 | FC(F)OCC(F)(F)C(F)(F)F | inactive | –
23 | CCCCN(CCCCO)N=O | inactive | –
24 | C[CH2][Hg][S]c1ccccc1C(=O)O | inactive | –
25 | Nc1cccnc1 | inactive | –
26 | N#CS | inactive | –
27 | O=C(NC(=O)c1c(F)cccc1F)Nc1ccc(Cl)cc1 | inactive | –
28 | COC(=O)c1cc(Oc2ccc(Cl)cc2Cl)ccc1[N+](=O)[O-] | inactive | –
29 | CCOC(=O)C(SP(=S)(OC)OC)c1ccccc1 (stereo not given) | inactive | –
30 | CC(C)(C#N)N=NC(C)(C)C#N | inactive | –
31 | CC(C)=CC1C(C(=O)OCc2cccc(Oc3ccccc3)c2)C1(C)C (stereo not given) | inactive | –
32 | C=C(C)[C@@H]1CC=C(C=O)CC1 | inactive | –
33 | O=C(O)C1(c2ccc3c(c2)OC[C@H](Cc2ccc(-c4ccccc4)cc2)[C@H]3O)CCCC1 | inactive | –
34 | OC(c1ccc(Cl)cc1)(c1ccc(Cl)cc1)c1cccnc1 | inactive | –
35 | O=C(N[C@H]1CN2CCC1CC2)c1ccc2c(c1)OCCO2 | inactive | –
36 | CC(C)O.CC(C)O.OCCN(CCO)CCO.OCCN(CCO)CCO.[Ti] | inactive | –
37 | O=c1oc2ccccc2c(O)c1C(CC(O)c1ccc(-c2ccc(Br)cc2)cc1)c1ccccc1 (stereo not given) | inactive | –
38 | C=CCc1ccccc1O | inactive | –
39 | C#CCO | inactive | –
40 | [Cl][Sn]([c]1ccccc1)([c]1ccccc1)[c]1ccccc1 | inactive | –

Source: PubChem BioAssay (EPA / NIEHS)
